TbPYK inhibitor: qHTS of Trypanosoma Brucei Inhibitors | TbPYK enzyme, Kinase-Glo Plus ATP luminescence, 45 min | AID 624173, 2012 | hit rate 0.12% among 410,000 | pyruvate kinase (Trypanosoma brucei), Q57TT1 | Potency, µM (titrated, usually from 76.8 µM), actives largely listed as inhibitors; also: nearly all actives have a fitted effect of over 50% in size
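T. brucei PYK with substrate was exposed to pin-transferred compounds across a concentration series, then started with 130 uM ADP (final). After 45 min at room temperature, Kinase-Glo Plus luminescence was read, normalized and curve-fitted.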
HCMV inh: qHTS Assay for inhibitors of the human cytomegalovirus (HCMV); activity change, negative = inhibition, % at 57.5 µM; hit rate 4.5% among 410,000; HFF cells, HCMV-luciferase reporter, 72 h; hits give low values; AID 1259415, 2018; in the data active = activity change below about -60%; inconclusive = no clear call, values can overlap the other calls; inactive = above about -39%
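Compounds were evaluated in HFFs infected with an HCMV luciferase reporter virus (MOI 1 PFU/cell). Luciferase in lysates collected 72 h post infection served as the replication measure.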
Vaccinia Venus: qHTS for Stage-Specific Inhibitors of Vaccinia Orthopoxvirus: Venus Reporter Primary qHTS; Vaccinia virus Venus reporter expression, fluorescence; Potency, µM (series often up to 36.5 µM), hits mostly inhibitors; hit rate 0.46% among 330,000; AID 720580, 2013; calls by dose curve; tested in A549 cells; also: nearly all actives have a fitted effect of over 30% in size
Vaccinia mCherry: qHTS for Stage-Specific Inhibitors of Vaccinia Orthopoxvirus: mCherry Reporter Primary qHTS; Potency, µM (highest dose often 36.5 µM), usual class: inhibitors; hit rate 0.63% among 310,000; Vaccinia virus mCherry reporter infection, fluorescence; calls by dose curve; tested in A549 cells; also: nearly all actives have a fitted effect of over 35% in size
LmPK inhibitor: qHTS Assay for Inhibitors of Leishmania Mexicana Pyruvate Kinase (LmPK); purified LmPK, Kinase-Glo ATP luminescence, 1 h; Potency, µM (highest dose often 57.5 µM), usual class: inhibitors; hit rate 0.37% among 290,000; AID 1721, 2009
Target sequence (Q27686 whole entry, looked up): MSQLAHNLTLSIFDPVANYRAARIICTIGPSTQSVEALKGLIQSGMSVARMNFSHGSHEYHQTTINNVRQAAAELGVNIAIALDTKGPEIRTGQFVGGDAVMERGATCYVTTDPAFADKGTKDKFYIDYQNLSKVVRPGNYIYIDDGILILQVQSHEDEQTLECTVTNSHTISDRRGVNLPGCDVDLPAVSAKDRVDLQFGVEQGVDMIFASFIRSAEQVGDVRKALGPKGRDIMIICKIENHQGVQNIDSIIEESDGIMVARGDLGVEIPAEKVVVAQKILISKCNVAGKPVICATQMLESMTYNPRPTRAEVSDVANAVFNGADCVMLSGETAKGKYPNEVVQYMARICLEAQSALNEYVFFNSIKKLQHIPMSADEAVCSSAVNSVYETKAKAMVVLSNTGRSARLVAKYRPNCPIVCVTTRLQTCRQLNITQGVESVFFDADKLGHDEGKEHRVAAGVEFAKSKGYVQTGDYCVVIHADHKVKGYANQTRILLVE
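ATP generated from ADP (0.1 mM) and PEP (0.5 mM) by 0.1 nM LmPK over 1 h at room temperature (pH 7.2 imidazole buffer) was detected by coupled luciferase luminescence. Values were normalized to uninhibited and no-enzyme wells.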
Large screens that a line does not name were inactive. Only some compounds are listed: those with a hit (about 5% of all), similar ones and a draw of the others. Unless noted, calls follow the shape of the dose curve; as a rule, active = well fitted curve in the direction sought with a large enough effect; inconclusive = small, poorly fitted or top-dose-only effect, or another doubt; inactive = no such curve, though single readings can be large; an effect the other way counts as inactive or inconclusive.

COc1ccc(S(=O)(=O)N2C[C@@H](O)COC[C@@H]3O[C@H](CC(=O)NCCCN4CCOCC4)CC[C@H]32)cc1	HCMV inh -74 (no result: TbPYK inhibitor, LmPK inhibitor)
Cc1cccc(/C=N/NC(=O)c2ccc3c(c2)OCCO3)c1O	HCMV inh -98 (no result: TbPYK inhibitor, Vaccinia Venus, Vaccinia mCherry)
CC(C)(C)c1ccc(C(=O)NC(=S)Nc2nc3c(s2)CCCC3)cc1	HCMV inh -76.0
O=C(CCc1nc(-c2cccs2)no1)NCc1ccc(F)cc1Cl	HCMV inh -63
CN(C)N1C(=O)C2C3C=CC(O3)C2C1=O (stereo unspecified)	none (no result: LmPK inhibitor)
COc1ccc(NS(=O)(=O)c2cc(NC(=O)c3ccc(=O)[nH]c3)ccc2N2CCCC2)cc1	HCMV inh -74.3 (no result: Vaccinia Venus, Vaccinia mCherry)
Cn1c(-c2cccnc2)cc2cnc(Nc3ccc(F)cc3)cc21	none (no result: TbPYK inhibitor, Vaccinia Venus, Vaccinia mCherry, LmPK inhibitor)
Cc1ccc(N2C(=O)CS/C2=C(\C(Cl)=C(Cl)Cl)[N+](=O)[O-])cc1	none
CCC(=O)N1CCc2cc(S(=O)(=O)NC(C(=O)Nc3cccc(C)n3)C(C)C)ccc21 (stereo unspecified)	none (no result: Vaccinia Venus, Vaccinia mCherry)
O=C(Nc1ccc(F)c(Cl)c1)N1CCN(C(=O)c2nsc3ccccc23)CC1	HCMV inh inconclusive (no result: LmPK inhibitor)
CCC(C)c1ccc(NC(=O)C2CCN(c3ccc(C(F)(F)F)cn3)CC2)cc1 (stereo unspecified)	HCMV inh -60
Cc1ccc(S(=O)(=O)N(C)C)cc1NC(=S)NC(C)CCCC(C)C (stereo unspecified)	HCMV inh -73.0
O=C(c1ccco1)N1CCN(C(=O)c2ccco2)C1=S	Vaccinia Venus inconclusive (no result: LmPK inhibitor)
Nn1c(SCC(=O)Nc2ccc3c(c2)OCO3)nnc1-c1cccc(Cl)c1	none (no result: Vaccinia Venus, Vaccinia mCherry)
CCc1ccc(Sc2cc(C(=O)NCCCN3CCCC(C)C3)c3ccccc3n2)cc1 (stereo unspecified)	HCMV inh -60.5 (no result: LmPK inhibitor)
O=C(N/N=C/c1ccco1)C1CC1c1ccccc1 (stereo unspecified)	none
COc1cc(OC)cc(N(C(=O)C2COc3ccccc3O2)C(C(=O)NC2CCCCC2)c2ccc(O)cc2)c1 (stereo unspecified)	HCMV inh -77.2, Vaccinia Venus inconclusive, Vaccinia mCherry inconclusive
CC(C)CNC(=O)c1ccc(-c2ccc(F)c(F)c2)c2ccoc12	none (no result: LmPK inhibitor)
CCCCc1ccc(NC(=S)N2CCCC(C)C2)cc1 (stereo unspecified)	HCMV inh -66.8
Cc1cccc(C(=O)OCC(=O)N(C)C(c2ccccc2)c2ccccc2)c1[N+](=O)[O-]	none (no result: Vaccinia Venus, Vaccinia mCherry, LmPK inhibitor)
CC1CCC2C(=O)N(c3ccc(Cc4ccncc4)cc3)C(=O)C2C1 (stereo unspecified)	HCMV inh -75
CCC(C)c1ccc(C2C3=C(Nc4nc(N)[nH]c(=O)c42)c2ccccc2C3=O)cc1 (stereo unspecified)	HCMV inh -65.0 (no result: Vaccinia Venus, Vaccinia mCherry)
O=C(c1ccc([N+](=O)[O-])cc1[N+](=O)[O-])N1CCCC1	none
CCOc1cc(CNCc2ccncc2)cc(Br)c1OCc1ccc(F)cc1	HCMV inh -65 (no result: Vaccinia Venus, Vaccinia mCherry)
COc1cccc(NC(=O)CCCOc2cc(=O)n(C)c3ccccc23)c1	none (no result: Vaccinia Venus, Vaccinia mCherry)
CC(C)(C)OC(=O)C1=CC[C@@H](c2ccc(Cl)c(Cl)c2)N(S(=O)(=O)c2ccc(F)cc2)[C@H]1c1cccc(F)c1	HCMV inh -64.0 (no result: LmPK inhibitor)
Cc1ncc(CO)c(/C=N/Nc2ccc(C(F)(F)F)cn2)c1O	HCMV inh -96.1, Vaccinia mCherry inconclusive
COc1cccc(-n2c(SCC(=O)N3CCOCC3)nc3c([nH]c4ccccc43)c2=O)c1	none (no result: LmPK inhibitor)
O=C(CN1C(=O)c2ccccc2S1(=O)=O)c1ccc(F)cc1	HCMV inh -67.5 (no result: Vaccinia Venus, Vaccinia mCherry)
O=C(CCSc1ccc(Cl)cc1)c1ccco1	HCMV inh -64.0 (no result: Vaccinia Venus, Vaccinia mCherry)
COc1cc(Cl)c(C)cc1NC(=O)CCn1cnc2onc(-c3ccc(F)cc3)c2c1=O	none (no result: LmPK inhibitor)
Cn1c(CNc2cccc(Cl)c2)nnc1SCC(=O)OC1CCCCC1	HCMV inh -80 (no result: Vaccinia Venus, Vaccinia mCherry)
Cc1ccccc1-c1noc(-c2ccc(N3CCN(C)CC3)c([N+](=O)[O-])c2)n1	HCMV inh -75.4 (no result: LmPK inhibitor)
Cc1csc(SCC(=O)Nc2oc(C)c3c(C)n[nH]c(=O)c23)n1	none (no result: LmPK inhibitor)
Cc1cccc(CNC(=O)Nc2nnc([C@@H]3C[C@H](O)[C@@H](CO)O3)s2)c1	none (no result: LmPK inhibitor)
CN(C)C(=O)Oc1ccc(Cl)c2cccnc12	none
Cc1cnc(NC(=O)Nc2ccc(Cl)cc2)s1	HCMV inh -104.4 (no result: Vaccinia Venus, Vaccinia mCherry)
COc1ccc2c(c1OC)CN1CCc3cc4c(cc3[C@@H]1[C@@H]2O)OCO4	Vaccinia mCherry inconclusive (no result: HCMV inh)
COc1ccccc1C(CNC(=O)C1CC(=O)N(Cc2ccccc2)C1)N1CCCC1 (stereo unspecified)	none (no result: Vaccinia Venus, Vaccinia mCherry, LmPK inhibitor)
CCOc1ccc(/C=C/c2c([N+](=O)[O-])c(=O)n(C)c(=O)n2C)cc1	HCMV inh -75.4
COc1ccccc1Nc1nc(NCc2ccco2)c2ccccc2n1	HCMV inh -99, Vaccinia mCherry inconclusive
O=C(COC(=O)/C=C/c1cccc(Cl)c1)Nc1cccc(S(=O)(=O)NC2=NCCC2)c1	none (no result: Vaccinia Venus, Vaccinia mCherry, LmPK inhibitor)
Cc1cccc(N(Cc2ccccc2)C(=O)CCl)c1	HCMV inh -115.9
Cc1ccc2c(c1)C(=O)OC(C(=O)Nc1ncc(Cc3ccccc3Cl)s1)C2 (stereo unspecified)	none (no result: LmPK inhibitor)
Cc1ccccc1-c1noc(-c2ccc(N3CCCC3)c([N+](=O)[O-])c2)n1	HCMV inh -69.3 (no result: LmPK inhibitor)
COc1cccc2sc(N3CCN(C(=O)c4ccc([N+](=O)[O-])o4)CC3)nc12	Vaccinia Venus 13µM, Vaccinia mCherry 8.9µM (no result: HCMV inh, LmPK inhibitor)
CSc1ccc(Cc2ccc(Cl)cc2Cl)nn1	none (no result: Vaccinia Venus, Vaccinia mCherry)
Cc1ccccc1-c1nc(NCC2CC2)nc2ccsc12	none (no result: LmPK inhibitor)
CCN1CCN(c2ccc(NC(=O)c3cccc(N4CCCC4=O)c3)cc2)CC1	none
COc1cc(OC)cc(C2=Cc3ccc(OC)cc3C(CC(C)=O)N2c2ccc(-c3cccs3)cc2)c1 (stereo unspecified)	HCMV inh -83 (no result: LmPK inhibitor)
COc1cccc(NC(=O)CSc2nc3c(sc4ccccc43)c(=O)n2CCN(C)C)c1	none
CCc1ccc(S(=O)(=O)N(C(=O)Oc2ccccc2)c2ccc3oc(C)c(C(=O)OC)c3c2)cc1	HCMV inh -70.9 (no result: LmPK inhibitor)
COc1ccc(NC(=O)c2c(NCc3cccc(F)c3)sc3c2CCCC3)c(OC)c1	none (no result: LmPK inhibitor)
Cc1cc2c(n1-c1ccc(C(=O)NCc3cccc(Br)c3)cc1)CCC(C)C2 (stereo unspecified)	HCMV inh inconclusive (no result: LmPK inhibitor)
CC(=O)c1cccc(S(=O)(=O)Nc2cccc(S(=O)(=O)NC3=NCCC3)c2)c1	HCMV inh -84.2
Cc1cc(C(C)(C)C)ccc1OCCCCN1CCCC1	none
c1ccc(CCNc2nc(-c3ccncc3)nc3ccccc23)cc1	HCMV inh -71
Cc1ccc(-n2nnnc2SCn2nnc3ccccc3c2=O)cc1	none (no result: Vaccinia mCherry)
Cn1c(-c2ccccc2)nc2cnc(Nc3cccc(OC(F)(F)F)c3)cc21	HCMV inh -78.8 (no result: TbPYK inhibitor, Vaccinia Venus, Vaccinia mCherry, LmPK inhibitor)
Cc1cc(OCC(=O)N2CCC[C@@H]2C(=O)O)c2c(C)c(C)c(=O)oc2c1	none
COc1ccc(NS(=O)(=O)c2ccc(N3CCOCC3)c(NC(=O)c3cccc(F)c3)c2)cc1	HCMV inh -78, Vaccinia mCherry inconclusive
